Compound activity from PubChem BioAssay.
Shown are actives, neighbours in structure and some others; about 12% of the full set was active somewhere.
Pf growth 96h: Primary qHTS for delayed death inhibitors of the malarial parasite plastid, 96 hour incubation; P. falciparum luciferase reporter growth, 96 h; actives 6.9% (n = 320,000); AID 504834, 2011; Potency, µM (highest dose often 28.7 µM), for the others: at the highest dose activity change, negative = inhibition, usual class: inhibitors; further: on the % scale 0 is the no-effect control and ±100 the full control effect
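Erythrocytes infected with luciferase-expressing P. falciparum were dispensed at 2% hematocrit and 0.05% parasitemia (final), then incubated with compounds 96 hours at 37 C in 5% CO2. Luminescence after detection reagent addition reported growth.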
NS1 inh: qHTS Assay for Inhibitors of Influenza NS1 Protein Function. Potency, µM (series often up to 46.1 µM), for the others: at the highest dose activity, positive = more growth. actives 0.4% (n = 270,000). AID 2326, 2010; calls by dose curve; further: actives are rising curves; nearly all actives have a fitted effect of over 50% in size
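Growth recovery, yeast-based: influenza A NS1 expressed in S. cerevisiae causes slow growth, and suppressors are detected by OD600. The parent strain without NS1 is used as positive control.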
Pf growth 48h: Primary qHTS for delayed death inhibitors of the malarial parasite plastid, 48 hour incubation; P. falciparum luciferase growth in erythrocytes, 48 h; actives 5.9% (n = 310,000); Potency, µM (doses to about 28.7 µM), for inactives: at the highest dose activity change, negative = inhibition, usual class: inhibitors; further: on the % scale 0 is the no-effect control and ±100 the full control effect
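Parasite viability was followed by luminescence of a genomically integrated firefly luciferase. Cultures held 0.1% parasitemia at 2% hematocrit (final), incubated under 5% CO2 at 37 C.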
HCV inh: qHTS Assay for Inhibitors of Hepatitis C Virus (HCV); Huh7.5.1 HCVcc-Cre infection, luciferase reporter, 44 h; Potency, µM (series often up to 41.8 µM), inactives show at the top dose activity change, negative = inhibition, actives largely listed as inhibitors; actives 3.4% (n = 340,000); AID 651820, 2012; further: on the % scale 0 is the no-effect control and ±100 the full control effect
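Whole-lifecycle infectious HCVcc-Cre system; cells 1,000/well, compound then virus (~0.5 moi) added 4 h after plating, 44 h culture. Luciferase read 15 sec following 15 min substrate incubation, room temp.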
AMA1-RON2 inh: qHTS for Inhibitors of AMA1-RON; Towards Development of Antimalarial Drug Lead: Primary Screen | AlphaScreen AMA1-biotinylated RON2 peptide binding | Potency, µM (titrated, usually from 58.2 µM), without a hit: top-dose activity change, negative = inhibition, most hits filed as inhibitors | actives 0.2% (n = 360,000);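 further: 0% = vehicle wells and -100% = peptide control; nearly all actives have a fitted effect of over 45% in size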
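AMA1 (3D7) with his tag at 25 nM final met compounds first, then biotinylated RON2 peptide at 25 nM; detection used donor plus acceptor beads, 10 µg/mL apiece, read by AlphaScreen after 30 min at room temperature.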
SARS PLP yeast: qHTS of Yeast-based Assay for SARS-CoV PLP. S. cerevisiae expressing SARS-CoV PLpro, growth rescue. AID 485353, 2010. actives 0.19% (n = 330,000). Potency, µM (top dose mostly 32.9 µM), for inactives: top-dose activity, positive = growth rescue, most hits filed as activators; calls by dose curve; further: 0% is about no effect; nearly all actives have a fitted effect of over 55% in size
* marks the source's active call; other numbers are inactive results; ? = inconclusive; nt = no result shown; [ ] = dose if it differs, or a comment. Unless noted, the call rests on the fitted dose curve; in most records, active means well fitted curve in the direction sought with a large enough effect; inconclusive means small, poorly fitted or top-dose-only effect, or another doubt; inactive means no such curve, though single readings can be large; an effect the other way counts as inactive or inconclusive. Potency means the concentration at half of the fitted maximal effect.

SMILES	Pf growth 96h	NS1 inh	Pf growth 48h	HCV inh	AMA1-RON2 inh	SARS PLP yeast
CC(=NNC(=S)Nc1cccc(C)c1)c1ccccn1	nt	nt	nt	10µM*	-14.1%	nt
COc1cc(N)c(Cl)cc1C(=O)OCC(=O)NCC1CCCO1 (stereo unspecified)	nt	nt	nt	-6.7%	-3.0%	-1.9%
O=C(CCNC(=O)c1ccc([N+](=O)[O-])cc1)Oc1ccc(F)c(F)c1	nt	nt	nt	9.6%	-3.0%	0.1%
CCn1c(SCc2nc3ccccc3s2)nnc1-c1cccs1	10.4µM*	-12.4%	-18.4%	-27.2%	9.8%	?
CC(NC(=O)COc1ccc(-c2nnco2)cc1)c1ccc(Cl)cc1Cl (stereo unspecified)	13.1µM*	-7.8%	?	-3.2%	-4.4%	6.6%
CCOc1ccc(S(=O)(=O)Nc2cccc(C(=O)NCCCn3ccnc3)c2)cc1	?	nt	?	5.3%	14.9%	0.0%
CCCCCC(=O)Nc1ccc(C2C(=O)c3ccccc3C2=O)cc1	?	8.6%	13.1µM*	2.51µM*	12.2%	2.7%
Cc1c(C)n(C)c2ccc(C(=O)NCCCN3CCN(c4ccc(F)cc4)CC3)cc12	13.2%	-17.5%	?	?	-29.5%	-16.4%
CN(C(=O)COC(=O)c1cc(-c2ccc(Cl)s2)nc2ccccc12)C1CCS(=O)(=O)C1 (stereo unspecified)	-28.3%	nt	13.5%	10µM*	0.7%	4.6%
O=C(CCc1ccc(F)c(F)c1)NC1CCCN(Cc2ccc(Cl)cc2)C1 (stereo unspecified)	9.28µM*	-3.5%	-22.2%	3.8%	-2.3%	-1.6%
CC(C)(C)c1cc(N2CCOCC2)n2ncc(-c3ccccc3)c2n1	-19.6%	1.9%	nt	?	23.2%	3.7%
CCC(NC(=O)Cc1cccs1)c1ccccc1 (stereo unspecified)	5.86µM*	0.1%	2.8%	7.3%	9.7%	-8.3%
Cc1ccc(C)c(OCC(O)CN2CCC(Cc3ccccc3)CC2)c1 (stereo unspecified)	?	-22.1%	7.38µM*	10.9%	-7.3%	-1.0%
Cc1nnsc1S(=O)c1ccc(Cl)cc1 (stereo unspecified)	1.65µM*	4.2%	nt	?	13.8%	2.2%
COc1ccc(N2CCN(C(CNC(=O)c3ccc4c(c3)OCO4)c3cccnc3)CC2)cc1 (stereo unspecified)	?	-1.2%	-9.9%	13.7%	-9.4%	0.1%
COC(=O)c1[nH]c2cc(C)ccc2c1NC(=O)CN1CCOCC1	-6.0%	4.2%	10.7%	12.7%	-0.1%	-1.2%
Cn1c(=O)c(C(=O)COC(=O)c2cc(-c3ccccc3)nc3ccccc23)c(N)n(Cc2ccccc2)c1=O	?	15.0%	?	0.0%[8.37 µM]	nt	-8.3%
COc1cc(C(=O)OCC(=O)NC(=O)NC2CCCCC2)cc(Cl)c1OC	-9.9%	nt	7.3%	-10.5%	-21.5%	nt
CC(=O)n1cc([C@H]2C=C(C(=O)Nc3ccccc3)O[C@@H](OCCCCO)C2)c2ccccc21	?	8.7%	9.28µM*	-13.0%	-7.3%	0.3%
C=Cn1ccnc1P(=S)(c1ccn(C)c1)c1nccn1C=C	7.38µM*	-4.0%	-1.0%	12.2%	8.5%	-6.1%
CCOC(=O)c1c(C)n(Cc2ccco2)c2c1cc(O)c1ccccc12	nt	8.7%	3.7µM*	-20.4%	-10.6%	5.0%
COC(=O)c1[nH]c2ccc(C)cc2c1NC(=O)CN1CCCc2ccccc21	2.33µM*	-3.3%	4.15µM*	?	-11.5%	-28.6%
COc1cc(Cl)ccc1OCc1cc(C(=O)NCCCN2CCCC2=O)no1	?	2.2%	?	19.2%	4.9%	1.0%
CCOC(=O)c1sc(NC(=O)c2ccc(S(=O)(=O)N3CCOCC3)cc2)cc1C	5.86µM*	-46.0%	?	?	-3.5%	-2.4%
CC(C)c1ccc(NC2CCCN(C(=O)CCN3CCCCC3=O)C2)cc1 (stereo unspecified)	?	-3.8%	5.3%	-4.5%	-3.0%	?
SMILES	Pf growth 96h	NS1 inh	Pf growth 48h	HCV inh	AMA1-RON2 inh	SARS PLP yeast
O=C(NCC1COc2ccccc2O1)c1ccc(Cl)c(S(=O)(=O)N2CCCC2)c1 (stereo unspecified)	9.28µM*	nt	9.28µM*	?	5.7%	-0.9%
Cc1ccc(C)c2[nH]c(=O)c(CN(Cc3cccs3)C(=S)NCc3ccco3)cc12	27.7%	27.1%	10.4µM*	-6.7%	-2.5%	19.6%
Cc1nn(CC(C)C)c(Cl)c1C(=O)N(C)CC(=O)Nc1ccc(Cl)cc1	nt	nt	nt	nt	5.1%	nt
COc1cc(-c2nc(CCNC(=O)c3ccco3)cs2)cc(OC)c1OC	10.4µM*	-3.9%	?	-17.6%	16.5%	-3.2%
Cc1cc(C(=O)Nc2nncs2)oc1C	2.62µM*	1.9%	42.1%	13.0%	5.9%	-0.6%
O=C(Nc1ccc(-c2nc3ccccc3[nH]2)cc1)c1cccc(N2C(=O)CCC2=O)c1	1.5%	7.7%	-0.6%	-24.5%	-6.1%[2.32 µM]	-5.5%
CC1Cc2ccccc2N1Cc1cc(=O)n2ccsc2n1 (stereo unspecified)	13.1µM*	13.3%	?	?	-5.7%	-13.3%
NCCCc1c(-c2ccccc2)nc(N)[nH]c1=O	nt	-8.3%	nt	nt	nt	nt
COc1ccc(CN2CCN(C(=O)CCC(=O)Nc3nnc(C4CCCCC4)s3)CC2)cc1F	11.7µM*	-11.6%	-27.4%	?	1.5%	-4.8%
CCO[C@@H]1OC(C(=O)NC2CC2)=C[C@H](c2coc3ccccc3c2=O)[C@H]1CCCO	nt	nt	nt	14.2%	-1.7%	nt
O=C(Nc1ccccc1-c1nc2ccccc2[nH]1)c1ccc(N2C(=O)CCC2=O)cc1	?	-0.8%	?	10µM*	-9.4%	-0.7%
CCOC(=O)c1sc2nc(CC(=O)OC)nc(NCCN(CC)CC)c2c1C	?	4.1%	nt	11.2µM*	-17.9%	6.7%[6.58 µM]
CC(=O)Nc1nc(SCC(=O)NCc2ccc(F)cc2)[nH]c(=O)c1NC(=O)c1cccs1	9.3%	nt	3.5%	23.6%	-1.5%	2.3%
CSc1ccccc1C(=O)C1CCCN(Cc2ccncc2)C1 (stereo unspecified)	1.17µM*	-1.4%	?	?	1.1%	0.7%
C[C@@H](NC(=O)c1[nH]cnc1C(=O)Nc1ccccc1F)c1ccccc1	nt	nt	nt	nt	125.2%	nt
COC(=O)C1=C(c2ccc(F)cc2F)C[C@@H]2CC[C@H]1N2C(=O)NCc1ccc2c(c1)OCO2	?	nt	?	-19.7%	2.0%	-1.1%
CC(C)c1ccc(NC2CCCN(C(=O)CCN3Cc4ccccc4C3=O)C2)cc1 (stereo unspecified)	1.85µM*	-18.2%	-17.8%	-11.0%	-1.5%	-1.5%
